From PubChem BioAssay (NCATS)
“And” between values parts separate entries of the source, which are not always exact repeats. Identical values can stand only once. Records with an inconclusive call do not appear. A call without a number means that no potency is given here. The source made the active and inactive calls. Unless noted, calls come from the whole dose curve; as a rule, active = well fitted curve in the direction sought with a large enough effect; inconclusive = small, poorly fitted or top-dose-only effect, or another doubt; inactive = no such curve, though single readings can be large; an effect the other way counts as inactive or inconclusive. Where a SMILES comes first, the peptide text is derived from it. [ ]: non-standard residue; d: D form. pGlu = O=C1CC[C@@H](C(=O)O)N1; Thz = O=C(O)[C@@H]1CSCN1

How the values were obtained:
[1] = Primary qHTS for inhibitors of nuclear receptor binding SET domain protein 2 (NSD2) in an isogenic RCH-ACV NSD2 p.E1099K mutant (9B) (AID 1645876); note: nearly all actives have a fitted effect of over 70% in size; note: potency is the fitted concentration of half-maximal effect
[2] = Primary qHTS for inhibitors of nuclear receptor binding SET domain protein 2 (NSD2) in an RCH-ACV wild type WT cells (2C) (AID 1645877); note: nearly all actives have a fitted effect of over 70% in size; note: potency is the fitted concentration of half-maximal effect
[3] = target: Catechol O-methyltransferase (Homo sapiens) (UniProt P21964); assay: Confirmatory Screen for Target Class Profiling of Small Molecule Inhibitors of Methyltransferases (AID 1745852; calls by dose curve); conditions: MTase-Glo luminescence, SAH detection, recombinant enzyme; measured here: COMT max response; stronger effect = lower value
[4] = target: Guanidinoacetate N-methyltransferase (Homo sapiens) (UniProt Q14353); assay: as above; conditions: MTase-Glo luminescence, SAH detection, recombinant enzyme; activity change, negative = inhibition: at 57.3 µM (top of the series)

Chain of Catechol O-methyltransferase (Homo sapiens) (P21964 whole entry, looked up): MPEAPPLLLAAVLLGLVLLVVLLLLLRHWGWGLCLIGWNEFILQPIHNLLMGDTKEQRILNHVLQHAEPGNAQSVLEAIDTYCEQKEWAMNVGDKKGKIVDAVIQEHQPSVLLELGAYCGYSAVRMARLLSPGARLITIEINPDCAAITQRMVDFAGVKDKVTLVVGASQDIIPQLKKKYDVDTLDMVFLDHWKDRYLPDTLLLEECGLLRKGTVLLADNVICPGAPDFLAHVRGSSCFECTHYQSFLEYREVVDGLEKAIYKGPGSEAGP

SMILES: CCCCCCCCCCCCOCCO
- Potency [1]: inactive

SMILES: CC1(C)S[C@@H]2[C@H](NC(=O)[C@H](NC(=O)N3CCN(S(C)(=O)=O)C3=O)c3ccccc3)C(=O)N2[C@H]1C(=O)O
- Potency [1]: inactive

SMILES: C/C(=N\O)c1ccc(OCC(=O)N2CCCCC2)cc1
- Potency [1]: inactive

SMILES: CCCCCCCCCCCCCCCC(=O)OC(C)C
- Potency [1]: inactive

SMILES: COC(=O)C1=C(C)NC(C)=C(C(=O)OCC(C)=O)C1c1ccccc1[N+](=O)[O-] (stereo not given)
- Potency [1]: 11.9 µM (active)

SMILES: O=C(O)[C@H](CC(=O)N1C[C@H]2CCCC[C@H]2C1)Cc1ccccc1
- Potency [1]: inactive

SMILES: Nc1ncnc2c1c(I)cn2[C@@H]1C[C@H](N)[C@@H](O)[C@H]1O
- Potency [1]: 18.4 µM (active)

SMILES: Nc1ccc([N+](=O)[O-])cc1O
- Potency [1]: 6.86 µM (active)

SMILES: O=C(/C=C/c1ccc(O)cc1)c1ccc(O)cc1O
- Potency [1]: 8.33 µM (active)

SMILES: c1ccc2sc(SN3CCOCC3)nc2c1
- Potency [1]: inactive

SMILES: CC(C(=O)O)c1ccc2c(c1)[nH]c1ccc(Cl)cc12 (stereo not given)
- Potency [1]: inactive

SMILES: CNC(=O)c1c(I)c(NC(=O)CCCCC(=O)Nc2c(I)c(C(=O)O)c(I)c(C(=O)NC)c2I)c(I)c(C(=O)O)c1I
- Potency [1]: inactive

SMILES: COC(=O)c1nc(Cl)c(Cl)nc1N
- Potency [1]: 0.0596 µM (active)

SMILES: CC(C)(C)c1nnc(NS(=O)(=O)c2ccc(N)cc2)s1
- Potency [1]: inactive

SMILES: CN1[C@@H]2CC[C@H]1CC(OC(c1ccccc1)c1ccccc1)C2 (stereo not given in full)
- Potency [1]: inactive

SMILES: Cc1c(N)c(=O)n(-c2ccccc2)n1C
- Potency [1]: inactive

SMILES: Cc1ccc2c(n1)Oc1ccc(C(C)C(=O)OCC(=O)N(C)C)cc1C2 (stereo not given)
- Potency [1]: inactive
- Potency [2]: inactive

SMILES: O=C(Nc1ccc(C(=O)O)c(O)c1)c1ccccc1
- Potency [1]: inactive
- Potency [2]: inactive

SMILES: CS(=O)(=O)c1ccc(-n2nc(C(F)(F)F)cc2-c2ccc(F)cc2)cc1
- Potency [1]: inactive
- Potency [2]: inactive

SMILES: NCCO
- Potency [1]: inactive

SMILES: O=C(Nc1ccc2[nH]ncc2c1)C1CCC1
- Potency [1]: inactive
- Potency [2]: inactive

SMILES: CC1(C)[C@@H](O[C@H]2O[C@H](C(=O)O)[C@@H](O)[C@H](O)[C@H]2O[C@@H]2O[C@H](C(=O)O)[C@@H](O)[C@H](O)[C@H]2O)CC[C@]2(C)[C@H]3C(=O)C=C4[C@@H]5C[C@@](C)(C(=O)O)CC[C@]5(C)CC[C@@]4(C)[C@]3(C)CC[C@@H]12
- Potency [1]: inactive

SMILES: CN1CC(=O)N/C1=N/C(=O)Nc1cccc(Cl)c1
- Potency [1]: inactive

SMILES: CCNc1nc2c(ncn2[C@H]2C[C@H](O)[C@@H](CO)O2)c(=O)[nH]1
- Potency [1]: inactive

SMILES: CCCCC1C(=O)N(c2ccccc2)N(c2ccc(O)cc2)C1=O (stereo not given)
- Potency [1]: 0.531 µM (active)

SMILES: COc1cc2c3cc1Oc1cc(ccc1O)C[C@@H]1c4c(cc(OC)c(O)c4Oc4ccc(cc4)C[C@@H]3N(C)CC2)CC[N+]1(C)C
- Potency [1]: inactive
- Potency [2]: inactive

SMILES: O=C1NC(=O)/C(=C/c2ccc3nccnc3c2)S1
- Potency [1]: inactive

SMILES: COc1ccnc2c1CCCCC2S(=O)c1nc2ccccc2[nH]1 (stereo not given)
- Potency [1]: inactive
- Potency [2]: inactive

SMILES: CCNC(=O)[C@H]1O[C@@H](n2cnc3c(N)nc(NCCc4ccc(CCC(=O)O)cc4)nc32)[C@H](O)[C@@H]1O
- Potency [1]: inactive
- Potency [2]: inactive

SMILES: Cc1ccc(O)c(-n2nc3ccccc3n2)c1
- Potency [1]: inactive

SMILES: CN(C)c1nc2c(Br)c(Br)c(Br)c(Br)c2[nH]1
- Potency [1]: 14.6 µM (active)
- Potency [2]: 10.3 µM (active)

SMILES: Nc1nc2ccc([N+](=O)[O-])cc2s1
- Potency [1]: 21.7 µM (active)
- Potency [2]: 19.3 µM (active)

SMILES: CO[C@@]1(NC(=O)Cc2cccs2)C(=O)N2C(C(=O)O)=C(COC(N)=O)CS[C@@H]21
- Potency [1]: inactive
- Potency [2]: inactive

SMILES: CCN1/C(=C/C(C)=O)Sc2ccc(OC)cc21
- Potency [1]: inactive

SMILES: COc1ccc(-c2cc(=S)ss2)cc1
- Potency [1]: inactive
- Potency [2]: inactive

SMILES: COc1cc(CNC(=O)CCCC/C=C/C(C)C)ccc1O
- Potency [1]: 7.28 µM (active) and 4.68 µM (active)
- Potency [2]: 7.28 µM (active) and 4.17 µM (active)

SMILES: C=CCc1cccc(/C=N/NC(=O)CN2CCN(Cc3ccccc3)CC2)c1O
- Potency [1]: 7.42 µM (active)
- Potency [2]: 7.42 µM (active)

SMILES: COc1ccc(/C=C/C(=O)Nc2ccccc2C(=O)O)cc1OC
- Potency [1]: inactive
- Potency [2]: inactive

SMILES: O=C(O)Cc1ccc2c(c1)C(=O)c1ccccc1CO2
- Potency [1]: inactive
- Potency [2]: inactive

SMILES: CCOC(=O)c1ccccc1O
- Potency [1]: inactive
- Potency [2]: inactive

SMILES: COC(=O)Nc1nc2ccc(C(=O)C3CC3)cc2[nH]1
- Potency [1]: 0.376 µM (active)
- Potency [2]: 0.266 µM (active)

SMILES: CCCSc1ccc2nc(NC(=O)OC)[nH]c2c1
- Potency [1]: 0.422 µM (active)
- Potency [2]: 0.266 µM (active)

SMILES: CC[C@H]1OC(=O)[C@H](C)[C@@H](O[C@H]2C[C@@](C)(OC)[C@@H](O)[C@H](C)O2)[C@H](C)[C@@H](O[C@@H]2O[C@H](C)C[C@H](N(C)C)[C@H]2O)[C@](C)(O)C[C@@H](C)C(=O)[C@H](C)[C@@H](O)[C@]1(C)O
- Potency [1]: inactive

SMILES: O=C(O)CC1CC(c2ccccc2)=NO1 (stereo not given)
- Potency [1]: inactive
- Potency [2]: inactive

SMILES: O=c1[nH]c2ccccc2n1CCCN1CCN(C(c2ccccc2)c2ccccc2)CC1
- Potency [1]: 23.7 µM (active)
- Potency [2]: 23.7 µM (active)

SMILES: O=C1CC[C@@H](C(=O)N2CSC[C@H]2C(=O)O)N1 ([pGlu]-[Thz]-OH)
- Potency [1]: inactive
- Potency [2]: inactive

SMILES: CC1(C)S[C@@H]2[C@H](NC(=O)[C@H](N)c3ccccc3)C(=O)N2[C@H]1C(=O)O
- Potency [1]: inactive
- Potency [2]: inactive

SMILES: CC(=O)O[C@H]1C[C@@]2(C)[C@@H](C[C@@H](O)[C@H]3[C@@]4(C)CC[C@@H](O)[C@@H](C)[C@@H]4CC[C@@]32C)/C1=C(\CCC=C(C)C)C(=O)O
- Potency [1]: inactive
- Potency [2]: inactive

SMILES: CN(C)c1ccc(C(=C2C=CC(=[N+](C)C)C=C2)c2ccccc2)cc1
- Potency [1]: 0.0944 µM (active)
- Potency [2]: 0.188 µM (active)

SMILES: Oc1cc(O)cc(/C=C/c2ccc(O)c(O)c2)c1
- Potency [1]: 6.51 µM (active)
- activity [3]: 119%
- activity change, negative = inhibition [4]: -14.6%

SMILES: Cc1onc(-c2c(F)cccc2Cl)c1C(=O)N[C@@H]1C(=O)N2[C@@H]1SC(C)(C)[C@@H]2C(=O)O
- Potency [1]: inactive
- Potency [2]: inactive

SMILES: C[C@H](O)[C@H](O)[C@H]1CNc2nc(N)[nH]c(=O)c2N1
- Potency [1]: inactive
- Potency [2]: inactive
